Measured values taken from PubChem BioAssay (NCI).
This is part of a sample that, as a whole, favours compounds with a hit. Of some 79,000 tested, about 15% had one in any assay. Active and inactive are the calls of the source. Cut-off read from the data, not from the text of the source: active = growth inhibition above about 70%; inactive = the rest.

Key:
[1] = NCI Yeast Anticancer Drug Screen. Data for the rad52 strain (AID 147);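 note: 0% = growth of vehicle-treated control cultures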; conditions: S. cerevisiae rad52 mutant growth inhibition, hits give high values
Outline: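 Inhibition of yeast growth, referenced to vehicle controls, was the measured output for a strain with defective DNA damage repair.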

[2] = NCI Yeast Anticancer Drug Screen. Data for the wt1 strain (AID 149);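 note: 0% = growth of vehicle-treated wt1 cultures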; conditions: S. cerevisiae wt1 strain (SPY 50644) growth inhibition, hits give high values
Outline: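 Each compound is tested on wt1 yeast and the loss of growth versus vehicle gives the inhibition value.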

[3] = NCI Yeast Anticancer Drug Screen. Data for the rad50EPP+ strain (AID 151);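 note: 0% = growth of vehicle-treated control cultures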; conditions: S. cerevisiae rad50 mutant strain, hits give high values
Outline: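 Genetically defined yeast (rad50EPP+, DNA damage repair alteration) is grown with compound, and inhibition of growth is expressed relative to vehicle-treated controls.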

[4] = NCI Yeast Anticancer Drug Screen. Data for the mgt1 strain (AID 153); conditions: S. cerevisiae mgt1 mutant growth inhibition, hits give high values
Outline: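 In the mgt1 strain, test compounds were added and growth inhibition was determined relative to vehicle-treated controls.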

[5] = NCI Yeast Anticancer Drug Screen. Data for the rad50 strain (AID 155);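 note: 0% = growth of vehicle-only cultures of the same strain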; conditions: S. cerevisiae rad50 strain growth inhibition, hits give high values
Outline: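 Vehicle-treated cultures provide the reference for the growth inhibition reported for compound-exposed, repair-deficient yeast.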

[6] = NCI Yeast Anticancer Drug Screen. Data for the mec2-1 strain (AID 157); conditions: S. cerevisiae mec2-1 strain, hits give high values
Outline: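 Each compound was tested on mec2-1 yeast, a strain altered in DNA damage repair or cell cycle control. Growth inhibition is reported relative to vehicle.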

[7] = NCI Yeast Anticancer Drug Screen. Data for the sgs1 mgt1 strain (AID 161);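 note: 0% = growth of cultures given vehicle only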; conditions: S. cerevisiae sgs1 mgt1 strain, hits give high values
Outline: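 Inhibition of yeast growth, normalised to vehicle-treated controls, is reported for a strain bearing genetic alterations in DNA damage repair.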

[8] = NCI Yeast Anticancer Drug Screen. Data for the CLN2oe strain (AID 163);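 note: 0% = growth of vehicle-only control cultures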; conditions: S. cerevisiae CLN2oe strain, hits give high values
Outline: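 First, the altered yeast strain was treated with each compound; second, its growth was measured; finally, inhibition was derived by comparison with vehicle controls.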

[9] = NCI Yeast Anticancer Drug Screen. Data for the cln2 rad14 strain (AID 165);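 note: 0% = growth equal to vehicle treated cultures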; conditions: S. cerevisiae cln2 rad14 strain, hits give high values
Outline: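 Test compounds were added to cln2 rad14 yeast cultures; inhibition of growth was then determined by comparison with vehicle treatment.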

[10] = NCI Yeast Anticancer Drug Screen. Data for the bub3 strain (AID 167); conditions: S. cerevisiae bub3 mutant strain, hits give high values
Outline: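 Mutant yeast screening strain plus compound; vehicle-treated cultures serve as the 0% inhibition reference.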

[11] = NCI Yeast Anticancer Drug Screen. Data for the wt2 strain (AID 169); conditions: S. cerevisiae wt2 strain growth inhibition, hits give high values
Outline: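 The panel's yeast strains carry defined changes in DNA repair or cell cycle genes. Each strain is grown with compound, and growth loss is scored relative to vehicle.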

[12] = NCI Yeast Anticancer Drug Screen. Data for the mlh1 strain (AID 171);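 note: 0% = growth of vehicle-treated control cultures of the same strain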; conditions: S. cerevisiae mlh1 strain growth inhibition, hits give high values
Outline: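 Inhibition values reflect reduced yeast growth in the presence of compound, referenced to vehicle controls, using a strain chosen for its alteration in DNA repair or cell cycle control.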

[13] = NCI Yeast Anticancer Drug Screen. Data for the sgs1 strain (AID 173);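 note: 0% = growth of vehicle-only control cultures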; conditions: S. cerevisiae sgs1 mutant, hits give high values
Outline: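 Vehicle-treated cultures served as reference for growth inhibition of a yeast strain altered in DNA damage repair or cell cycle control after compound exposure.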

[14] = NCI Yeast Anticancer Drug Screen. Data for the mlh1 rad18 strain (AID 175); conditions: S. cerevisiae mlh1 rad18 strain growth inhibition, hits give high values
Outline: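 Inhibition values reflect reduced growth of mutant yeast versus vehicle-treated controls following compound exposure; the mutations affect DNA damage repair.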

[15] = NCI Yeast Anticancer Drug Screen. Data for the rad18 strain (AID 177); conditions: S. cerevisiae rad18 mutant growth inhibition, hits give high values
Outline: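 Steps: expose repair-mutant yeast to compound; measure growth; express as inhibition relative to vehicle control.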

[16] = at 5.0 µM (retest, dose inferred, filed as 0.5)
[17] = at 50.0 µM (retest, dose inferred, filed as 5.0)

Measured: growth inhibition

CN(C)CCNC(=O)c1cccc2cc([N+](=O)[O-])ccc12
active: [1]; at 33.0 µM 92% | [1]; at 100.0 µM 96% | [2]; at 33.0 µM 80% | [2]; at 100.0 µM 93% | [3]; at 33.0 µM 91% | [3]; at 100.0 µM 95% | [4]; at 33.0 µM 78% | [4]; at 100.0 µM 92% | [5]; at 11.0 µM 77% | [5]; at 33.0 µM 93% | [5]; [17] 92% | [5]; at 50.0 µM 86.5% | [5]; at 100.0 µM 97% | [6]; at 33.0 µM 70% | [6]; [17] 72% | [6]; at 50.0 µM 82.7% | [6]; at 100.0 µM 93% | [7]; at 50.0 µM 84.3% | [8]; at 100.0 µM 84% | [9]; at 50.0 µM 71% | [10]; at 50.0 µM 82.8% | [10]; at 100.0 µM 85% | [11]; at 100.0 µM 87% | [12]; at 100.0 µM 92% | [13]; at 33.0 µM 79% | [13]; at 100.0 µM 93% | [14]; [17] 86% | [15]; at 33.0 µM 70% | [15]; at 100.0 µM 90%
inactive: [1]; at 1.2 µM 14% | [1]; at 3.7 µM 20% | [1]; at 11.0 µM 61% | [2]; at 1.2 µM 13% | [2]; at 3.7 µM 8% | [2]; at 11.0 µM 41% | [3]; at 1.2 µM 5% | [3]; at 3.7 µM 21% | [3]; at 11.0 µM 64% | [4]; at 1.2 µM -1% | [4]; at 3.7 µM 4% | [4]; at 11.0 µM 33% | [5]; at 1.2 µM 35% | [5]; at 3.7 µM 42% | [5]; [16] 38% | [6]; at 1.2 µM -6% | [6]; at 3.7 µM 8% | [6]; [16] 11% | [6]; at 11.0 µM 20% | [7]; [16] -2% | [7]; [17] 68% | [8]; at 1.2 µM 15% | [8]; at 3.7 µM 20% | [8]; at 11.0 µM 43% | [8]; at 33.0 µM 56% | [9]; [16] 23% | [9]; [17] 55% | [10]; at 1.2 µM -12% | [10]; at 3.7 µM -27% | [10]; [16] 8% | [10]; at 11.0 µM -18% | [10]; at 33.0 µM 51% | [10]; [17] 67% | [11]; at 1.2 µM -13% | [11]; at 3.7 µM -10% | [11]; at 11.0 µM 5% | [11]; at 33.0 µM 60% | [12]; at 1.2 µM -7% | [12]; at 3.7 µM 6% | [12]; at 11.0 µM 33% | [12]; at 33.0 µM 69% | [13]; at 1.2 µM 16% | [13]; at 3.7 µM 22% | [13]; at 11.0 µM 49% | [14]; [16] 18% | [14]; at 50.0 µM 45.6% | [15]; at 1.2 µM 7% | [15]; at 3.7 µM 5% | [15]; at 11.0 µM 23%
